# Results reported in publication PMC5540273 (PLoS ONE, 2017).
# Where two headings read alike, the source gives them in different places.
# Tests used:
# Conditions in all cases: n = 1
# SIK2 = tested on: SIK2
# SIK = tested on: SIK
# SLK = tested on: SLK
# SNARK = tested on: T1, SNARK
# T1 construct: gene NUAK2
# SNRK = tested on: SNRK
# SRC = tested on: SRC
# SRMS = tested on: SRMS
# SRPK1 = tested on: SRPK1
# SRPK2 = tested on: SRPK2
# SRPK3 = tested on: SRPK3
# [1] = concentration: 1 μM, replicates: in singlicate
# 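Also: KINOMEscan kinase panel screen.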
Compound,%Inh (SIK2; [1]),%Inh (SIK; [1]),%Inh (SLK; [1]),%Inh (SNARK; [1]),%Inh (SNRK; [1]),%Inh (SRC; [1]),%Inh (SRMS; [1]),%Inh (SRPK1; [1]),%Inh (SRPK2; [1]),%Inh (SRPK3; [1]),%Inh (SIK2; 1 µM),%Inh (SIK; 1 µM),%Inh (SLK; 1 µM),%Inh (SNARK; 1 µM),%Inh (SNRK; 1 µM),%Inh (SRC; 1 µM),%Inh (SRMS; 1 µM),%Inh (SRPK1; 1 µM),%Inh (SRPK2; 1 µM),%Inh (SRPK3; 1 µM)
Nc1ncnc2[nH]c(-c3ccccc3)nc12 [AH5015],5%,0%,14%,3%,100%,29%,2%,12%,0%,0%,,,,,,,,,,
CCCc1ccc(S(=O)(=O)NC2CCN(c3ccnc(Nc4ccc(F)cc4)n3)C2)cc1 (centres unmarked) [GSK1379715],0%,0%,0%,0%,0%,48%,0%,0%,17%,6%,,,,,,,,,,
COc1ccc(Nc2nccc(NCCNC(=O)Nc3ccccc3F)n2)cc1 [GSK1379901],2%,0%,11%,0%,0%,0%,0%,0%,0%,0%,,,,,,,,,,
Cc1nnc(-c2ccc3occ(-c4ccc(S(C)=O)cc4)c3c2)[nH]1 (centres unmarked),19%,7%,50%,11%,0%,9%,0%,27%,0%,0%,,,,,,,,,,
CCn1c(-c2ccccn2)nc2cnccc21 [SB-736398],3%,0%,8%,0%,0%,79%,0%,0%,27%,5%,,,,,,,,,,
Cc1cc(N2Cc3ccccc3C2)nc(Nc2ccc(S(=O)(=O)N3CCOCC3)cc2)n1.Cl [GSK1669917],0%,0%,0%,10%,0%,0%,0%,0%,0%,0%,,,,,,,,,,
O=c1cc(N2CCOCC2)nc2n(Cc3cccc(Cl)c3Cl)ccn12 [GSK2286295],0%,0%,17%,0%,0%,3%,0%,34%,0%,0%,,,,,,,,,,
Cc1cc(NCC(c2ccccc2)c2ccccc2)nc(NCc2ccc(C(F)(F)F)cc2)n1 [GW497681],0%,0%,0%,0%,0%,0%,0%,0%,22%,0%,,,,,,,,,,
COc1cc2nccc(Nc3ccc(NC(=O)c4ccc(C)cc4)c(O)c3)c2cc1OC.Cl [GW440132],0%,16%,44%,0%,0%,20%,71%,18%,0%,0%,,,,,,,,,,
C[C@@H]1CCCCN1c1cc(-c2ccc3c(N)n[nH]c3c2)nc(N)n1 [GSK2258759],0%,0%,0%,2%,0%,0%,0%,0%,0%,0%,,,,,,,,,,
Cc1ccc(-c2cc(-c3c[nH]nc3-c3ccccn3)ccn2)cc1 [GW684088],0%,0%,0%,0%,0%,0%,9%,13%,52%,0%,,,,,,,,,,
CC(C)(C)c1ccc(C(=O)Nc2cn3cc(-c4cccnc4)ccc3n2)cc1,25%,22%,19%,5%,20%,3%,0%,15%,0%,0%,,,,,,,,,,
CS(=O)(=O)c1ccc(-c2nc3n(c2-c2ccncc2)CCC3)cc1 [SKF-105942],0%,1%,0%,0%,14%,0%,0%,0%,0%,22%,,,,,,,,,,
Cn1ccc2ncnc(Oc3cccc(C(=O)Nc4ccccc4)c3)c21,5%,15%,13%,23%,9%,0%,0%,0%,0%,0%,,,,,,,,,,
Cl.O=C(Nc1cccc(-c2nn3ncccc3c2-c2ccnc(Nc3cccnc3)n2)c1)c1c(F)cccc1F [GSK312879],0%,0%,17%,0%,0%,13%,5%,30%,0%,7%,,,,,,,,,,
Cl.NC(=O)c1cccc(Nc2nccc(Nc3ccc(Oc4cccc(Cl)c4)c(Cl)c3)n2)c1 [GW659008],5%,12%,32%,0%,0%,25%,37%,0%,0%,13%,,,,,,,,,,
COc1cc2ncn(-c3cc(OCC4CCCO4)c(C(N)=O)s3)c2cc1OC (centres unmarked) [GSK204607],93.5%,0%,96.3%,39%,0%,0%,0%,28%,11%,0%,,,,,,,,,,
CN(C)CCN(C)C(=O)c1cc(-c2ccncc2)c(-c2ccc(Cl)c(O)c2)o1.Cl.Cl [SB-710397],0%,0%,91.7%,0%,0%,11%,0%,0%,18%,0%,,,,,,,,,,

Compound,%Inh (SIK2; [1]),%Inh (SIK; [1]),%Inh (SLK; [1]),%Inh (SNARK; [1]),%Inh (SNRK; [1]),%Inh (SRC; [1]),%Inh (SRMS; [1]),%Inh (SRPK1; [1]),%Inh (SRPK2; [1]),%Inh (SRPK3; [1]),%Inh (SIK2; 1 µM),%Inh (SIK; 1 µM),%Inh (SLK; 1 µM),%Inh (SNARK; 1 µM),%Inh (SNRK; 1 µM),%Inh (SRC; 1 µM),%Inh (SRMS; 1 µM),%Inh (SRPK1; 1 µM),%Inh (SRPK2; 1 µM),%Inh (SRPK3; 1 µM)
COc1cccc(-c2cc(-c3c[nH]nc3-c3ccccn3)ccn2)c1 [GW680338],0%,0%,0%,11%,0%,0%,2%,96.8%,8%,0%,,,,,,,,,,
COc1ccccc1-c1ccc2c(NC(=O)C3CC3)n[nH]c2n1 [SB-711239],0%,3%,8%,8%,14%,6%,0%,0%,31%,13%,,,,,,,,,,
COc1ccccc1CNC(=O)c1cc(C(=O)c2ccccc2C)c[nH]1 [GSK364507],0%,14%,5%,0%,0%,0%,0%,26%,0%,0%,,,,,,,,,,
Fc1cc(Cl)ccc1Nc1ccnc2cc(-c3ccc(CN4CCCCC4)o3)ccc12 [GW560116],22%,9%,0%,0%,0%,90.8%,0%,0%,35%,0%,,,,,,,,,,
O=C(Nc1ccc2c(c1)OCO2)NC1CCN(c2ccnc(Nc3ccc(F)cc3)n2)C1 (centres unmarked) [GSK1379724],0%,0%,10%,0%,0%,0%,0%,0%,0%,5%,,,,,,,,,,
O=C(O)COc1ncnc2cc(-c3ccc4[nH]ncc4c3)sc12,0%,8%,0%,13%,11%,0%,8%,0%,0%,1%,,,,,,,,,,
Cc1csc(-c2nc(Nc3ccncc3)c3ccccc3n2)n1 [GW869640],1%,4%,22%,26%,20%,8%,25%,0%,0%,39%,,,,,,,,,,
CCn1c(-c2cccnc2O)nc2cnccc21 [SB-736715],0%,0%,0%,0%,0%,0%,0%,0%,0%,20%,,,,,,,,,,
Cc1ccccc1-n1cnc2c(N)ncnc21 [SKF-97510],0%,0%,100%,0%,0%,13%,0%,0%,0%,0%,,,,,,,,,,
COc1ccc2nc(-c3cccc(C)n3)nc(Nc3ccncc3)c2c1 [GSK204919],2%,0%,9%,0%,0%,5%,0%,26%,0%,16%,,,,,,,,,,
O=C(Nc1ccccc1)Nc1cccc(Oc2ccc3nccn3n2)c1,12%,0%,12%,0%,0%,0%,0%,0%,3%,29%,,,,,,,,,,
Cn1ccc2ncnc(Oc3ccc(NC(=O)Nc4ccccc4)cc3)c21,27%,0%,22%,19%,33%,11%,0%,0%,0%,9%,,,,,,,,,,
COc1cc2ncnc(Nc3ccc4nc(-c5ccccc5)[nH]c4c3)c2cc1OC.Cl [GW282450],2%,0%,30%,0%,0%,0%,0%,3%,0%,17%,,,,,,,,,,
Cc1cccc(-c2cc(Nc3ccncc3)c3ccccc3n2)n1 [GSK223675],0%,0%,0%,0%,0%,0%,0%,5%,0%,0%,,,,,,,,,,
Cc1ccc(NC(=O)Nc2cccc(C(F)(F)F)c2)cc1 [GSK955403],,,,,,,,,,,0%,0%,5%,0%,0%,15%,0%,17%,5%,0%
O=S(=O)(c1ccc(-c2ccnc3[nH]ccc23)cc1)N1CCCC1 [GSK846226],0%,0%,0%,16%,0%,0%,0%,60%,0%,3%,,,,,,,,,,
O=C(Nc1n[nH]c2nc(-c3nccs3)c(Br)cc12)C1CCCC1 [SB-742609],0%,5%,7%,0%,0%,0%,0%,0%,0%,13%,,,,,,,,,,
